Data on 40 compounds can be found in PubChem BioAssay (Tox21).

Several values for one entry are separate records, joined by “and”; a condition that tells them apart may be missing. Equal entries are not always repeated. Records with an inconclusive call do not appear. A call without a number means that no potency is given here. Some compounds were tested as several samples or in several runs, with calls that do not always agree. Activity calls are given as the source filed them. Calls come from the whole dose curve; as a rule, active = well fitted inhibition curve with a large enough effect in the signal ratio in the repeat runs; inconclusive = weak or mixed curves, or effect the other way; inactive = flat fitted curve, though single readings scatter; the % refers to the signal ratio.
Potency is the fitted concentration of half-maximal effect.

A short description of this assay: qHTS assay for small molecule disruptors of the mitochondrial membrane potential (AID 720635). The conditions noted are these: HepG2 mitochondrial membrane potential, Mito-MPS dye ratio; series mostly up to 83.2 µM. An excerpt:
U.S. Tox21 Program National Center for Advancing Translational Sciences [NCATS] NIH Chemical Genomics Center [NCGC] U.S. Environmental Protection Agency [EPA] National Institutes of Environmental Health Sciences [NIEHS] National Toxicology Program [NTP] U.S. Food and Drug Administration [FDA] Tox21 Assay Overview: Mitochondrial membrane potential (MMP), one of the parameters for mitochondrial function, is generated by mitochondrial electron transport chain that creates an electrochemical gradient by a series of redox reactions. This gradient drives the synthesis of ATP, a crucial molecule for various cellular processes. Measuring MMP in living cells is commonly used to assess the effect of chemicals on mitochondrial function. […] The dye accumulates in the mitochondria of healthy cells as aggregates, with red fluorescence. The mitochondrial potential collapses and the dye can no longer accumulate in the mitochondria and remains in the cytoplasm in monomers, with green fluorescence.
Tox21 Assay Protocol Summary: 2,000 HepG2 cells in 5 uL/well were dispensed into black, clear-bottom 1536-well plates using a Multidrop Combi (Thermo Scientific) dispenser. The assay plates were incubated overnight at 37C to allow cells to attach to the wells, followed by the transfer of 23 nL compound or DMSO vehicle by a pin tool (Kalypsys). The plates were incubated for 1 hr at 37C and 5% CO2, followed by the addition of 5 uL of 2X Mito-MPS dye (BD Biosciences) into each well using Flying Reagent Dispenser (Aurora Discovery) and then following 30 min incubation at 37C. Fluorescence intensity (490nm excitation and 535nm emission for monomers; and 540nm excitation and 590nm emissions for aggregates) was measured using an Envision plate reader.
(In general: qHTS replaces the single test concentration by a dilution series.)
Take `CCCCC(CC)COC(C)=O` (stereo not given): the Potency entry was “inactive”. Take `CCCCC(CC)COC(=O)/C=C\C(=O)OCC(CC)CCCC` (stereo not given): the Potency entry is “inactive”.

As to `CC(C)(CO)COC(=O)C(C)(C)CO`, the Potency entry is “inactive”. As for `CC#C[C@]1(O)CC[C@H]2[C@@H]3CCC4=CC(=O)CCC4=C3[C@@H](c3ccc(N(C)C)cc3)C[C@@]21C`, the figure is 10.6 µM (active); as for `CC(C)Cc1ccccc1`, “inactive”. As for `O=[N+]([O-])c1cccc(Cl)c1`, the entry is “inactive”; as for `CCCCCCOC(C)=O`, “inactive”; as for `CS(=O)(=O)c1ccc([C@@H](O)[C@@H](CO)NC(=O)C(Cl)Cl)cc1`, “inactive”. For `CCCCCCC(C)(C)S`, the Potency entry is “inactive”. For `CC1CC(OC(=O)c2ccccc2O)CC(C)(C)C1` (stereo not given) the value was 27 µM (active). For `COC(=O)c1ccccc1O` the value was “inactive”.

In the case of `Cc1cc(O)cc(C)c1Cl`, the Potency is 21.1 µM (active) and 21.7 µM (active).

On to `CCCCCCCCCCC=CC1CC(=O)OC1=O` (stereo not given), for which the Potency was 68.9 µM (active). For `CC1Cc2ccccc2N1NC(=O)c1ccc(Cl)c(S(N)(=O)=O)c1` (stereo not given) the value was “inactive”; for `NCCNCCNCCNCCN`, “inactive”.

As for `Oc1ccc2ccccc2c1N=Nc1ccccc1`, the Potency was 3.06 µM (active) and 6.11 µM (active). For `O=C(c1ccc(O)cc1)c1ccc(O)cc1O` the value was 19.5 µM (active) and 54.5 µM (active). For `C=C(C)C(=O)OCCC[Si](OC)(OC)OC` the value was 76.1 µM (active) and inactive. As for `Cc1cc(NS(=O)(=O)c2ccc(N)cc2)no1`, the entry is “inactive”; as for `Cc1ccc(C)c(C)c1`, “inactive”. In the case of `COC(=O)Nc1nc2ccc(Sc3ccccc3)cc2[nH]1`, the Potency was 4.33 µM (active).

`CCOC(=O)/C=C\C(=O)OCC`: the Potency result was “inactive”. As for `NS(=O)(=O)c1cc2c(cc1Cl)NC=NS2(=O)=O`, the entry is “inactive”; as for `OC1CCCC1`, “inactive”.

For the compound `Oc1c(Cl)cc(Cl)c(Cl)c1Cl`, the Potency is 11.9 µM (active) and 19.3 µM (active). As for `CC1(C)O[C@@H]2C[C@H]3[C@@H]4C[C@H](F)C5=CC(=O)CC[C@]5(C)[C@H]4[C@@H](O)C[C@]3(C)[C@]2(C(=O)CO)O1`, the entry is “inactive”; as for `CCCCNC(N)=O`, “inactive”; as for `NCCc1ccc(O)c(O)c1`, “inactive”. For `O=C(O)c1ccc([N+](=O)[O-])cc1` the value was “inactive”. For the compound `Clc1cc(Cl)c(Cl)cc1Cl`, the Potency entry was “inactive”. For `Cc1ccc(N)c(S(=O)(=O)O)c1` the value was “inactive”; for `CCCCOCCOCCOC(=O)CCCCC(=O)OCCOCCOCCCC`, “inactive”.

In the case of `CCc1ccc(O)cc1`, the Potency is 54.7 µM (active). For `O=C(Oc1ccccc1)c1ccc(O)cc1` the value was 61.1 µM (active). For `CCCCCC/C=C/CCCCCCCC(=O)O` the value was “inactive”; for `COCC(=O)O`, “inactive”; for `O=C(c1cc(O)c(O)c(O)c1)c1ccc(O)c(O)c1O`, 30.5 µM (active) and 19.3 µM (active). In the case of `CCCCC(CC)C(=O)OCCOCCOCCOC(=O)C(CC)CCCC` (stereo not given), the Potency entry was “inactive and 15.4 µM (active)”. For `CCC(C)C=O` (stereo not given) the value was “inactive”; for `C=CC(=O)OCCCCCCCC(C)C`, “inactive”.
